Data as given in PubChem BioAssay (NCATS).
Inconclusive results are not listed. A number with no mark means an inactive call. Calls of active or inactive are those of the source. Calls follow the shape of the dose curve; as a rule, active = well fitted curve in the direction sought with a large enough effect; inconclusive = small, poorly fitted or top-dose-only effect, or another doubt; inactive = no such curve, though single readings can be large; an effect the other way counts as inactive or inconclusive.

System: not listed separately
Assay: Primary qHTS for inhibitors of La Crosse Virus (LACV) - induced cell death in SH-SY5Y cells (AID 1508616);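 also: 0% = infected DMSO wells and 100% = uninfected DMSO wells; higher means more rescue of cells from virus-induced death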
Conditions: SH-SY5Y LACV cytopathicity rescue, ATP luminescence, 6 d; series mostly up to 9.63 µM; activity change: at the top concentration
Summary of the method: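 Luminescent ATP readout (ATPLite 1step, 5 min room temperature) measured rescue from LACV-induced death after 6 days of infection at 0.01 MOI; normalized to infected DMSO wells and uninfected DMSO wells.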
Also: top concentration of the series differs between compounds.

First: COCCOCCO
Second: CCCCOC(=O)c1ccccc1C(=O)OCc1ccccc1
The “activity change” value of the first is lower: -1.56% [at 8.54 µM] for the first, 30.1% [at 8.54 µM] for the second.

First: Nc1c(Cl)c(Cl)c(Cl)c(Cl)c1Cl
Second: O=[N+]([O-])c1cc([N+](=O)[O-])c2ccccc2c1
The “activity change” value of the first is higher: -0.578% [at 8.54 µM] for the first, -8.32% [at 8.54 µM] for the second.

Going from `CCOP(=O)(NC(C)C)Oc1ccc(SC)c(C)c1` (stereo not drawn) to `CCC1(CCC(C)C)C(=O)NC(=O)NC1=O`, the “activity change” value falls from 55.4% [at 8.54 µM] to 8.95% [at 8.54 µM].

In the case of `O=S(=O)(O)C(F)(F)C(F)(F)C(F)(F)C(F)(F)F`, the “activity change” value is reported as -11%.

For `COC(C)(C)CCCC(C)C/C=C/C(C)=C/C(=O)OC(C)C` (stereo not drawn), the “activity change” value was 3.34% [at 4.29 µM].

Biological target: Calcium and integrin-binding protein 1 (Homo sapiens) (UniProt Q99828)
Sequence (Q99828 whole entry, looked up): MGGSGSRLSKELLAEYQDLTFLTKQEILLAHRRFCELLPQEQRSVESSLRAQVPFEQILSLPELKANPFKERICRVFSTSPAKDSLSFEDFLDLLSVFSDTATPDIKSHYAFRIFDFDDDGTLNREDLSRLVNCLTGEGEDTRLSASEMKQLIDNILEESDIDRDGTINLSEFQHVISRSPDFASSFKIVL
Assay: Primary qHTS for Identification of Calcium Integrin Binding Protein 1 (CIB1) Competitor (AID 1508620);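 also: GST tagged CIB1 binding a fluorescein labelled alphaIIb integrin peptide tracer; % is scaled to controls: 0 for no effect and ±100 for the full control effect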
Conditions: CIB1-GST / FITC-alphaIIb peptide fluorescence polarization; series mostly up to 57.7 µM; activity change, negative = inhibition: at the top concentration
Summary of the method: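 Fluorescence polarization competition: CIB1-GST (1 uM final) preincubated with compound 15 min at room temperature, then FITC-labeled alphaIIb peptide (100 nM final) added for another 15 min. Polarization read at Ex 480/Em 540.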

Going from `CO[C@H]1CCC(O[C@H]2C[C@H]([C@]3(C)CC[C@]4(C[C@H](O)[C@@H](C)[C@@H]([C@@H](C)C=C(C)C(=O)[C@H](C)C[C@H](C)C(=O)O)O4)O3)O[C@]3(O[C@@H]([C@H]4O[C@@](O)(CO)[C@H](C)C[C@H]4C)C[C@H]3C)[C@H]2C)O[C@H]1C` (stereo partly drawn) to `CC[C@@H]1[C@@H](C)O[C@@](O)([C@@H](C)[C@H](O)[C@H](C)[C@H]2OC(=O)C=CC=C[C@@H](C)[C@@H]([C@@H](C)[C@@H](O)[C@H](C)[C@@]3(O)C[C@H](O[C@H]4C[C@H](O)[C@H](O)[C@H](C)O4)[C@H](CC)[C@@H](C)O3)OC(=O)C=CC=C[C@@H]2C)C[C@H]1O[C@H]1C[C@H](O)[C@H](O)[C@H](C)O1`, the “activity change, negative = inhibition” value rises from -2.84% to 1.2%.

First: O=S(=O)(F)Cc1ccccc1
Second: c1ccc2c(CN3CCNCC3)cccc2c1
The “activity change, negative = inhibition” value of the first is higher: 0.0622% for the first, -1.14% for the second.

Compared with `Cc1c(C(=O)c2cccc3ccccc23)c2cccc3c2n1[C@H](CN1CCOCC1)CO3`, `C=C[C@@H]1CN2CCC1C[C@H]2[C@H](O)c1ccnc2ccccc12` (stereo partly drawn) is higher in “activity change, negative = inhibition” value: -6.81% for the first, 2.88% for the second.

First: C[C@](O)(COc1ccc(C#N)cc1)C(=O)Nc1ccc(C#N)c(C(F)(F)F)c1
Second: CCOC(=O)c1c(C(C#N)=CN)c2ccc(Cl)c(Cl)c2n1C
The “activity change, negative = inhibition” value of the first is lower: -0.409% for the first, 0.471% for the second.

Compared with `CC=C(C)C(=O)O[C@H]1C(C)=C2[C@@H]3OC(=O)[C@@](C)(O)[C@@]3(O)[C@@H](OC(=O)CCC)C[C@](C)(OC(C)=O)[C@@H]2[C@@H]1OC(=O)CCCCCCC`, `CC(=O)O[C@@]12CO[C@H]1C[C@H](O)[C@@]1(C)C(=O)[C@H](O)C3=C(C)[C@@H](O)C[C@@](O)([C@@H](OC(=O)c4ccccc4)[C@@H]21)C3(C)C` is lower in “activity change, negative = inhibition” value: 0.626% for the first, -1.47% for the second.

Compared with `CC(C)(C)[C@]1(O)C[C@@H]2OC(=O)C[C@@]23C(=O)O[C@@H]2OC(=O)[C@H](O)C213` (stereo partly drawn), `COc1cc([C@@H]2c3cc4c(cc3[C@@H](O)C3COC(=O)C32)OCO4)cc(OC)c1O` (stereo partly drawn) is lower in “activity change, negative = inhibition” value: -0.103% for the first, -4.83% for the second.

Going from `CCN1C[C@]2(OC(=O)c3ccccc3NC(C)=O)CC[C@H](OC)[C@@]34[C@H]5CC6[C@@H](OC)C[C@](O)(C(C[C@@H]23)[C@@H]14)[C@@]5(O)[C@@H]6OC` to `C#C[C@]1(O)C=C[C@@H]2[C@@H]3CCC4=CC(=O)CC[C@@H]4[C@H]3CC[C@@]21CC`, the “activity change, negative = inhibition” value falls from 0.223% to -1.11%.

First: COc1ccc(CC2NCCc3cc(OC)c(OC)cc32)cc1OC (stereo not drawn)
Second: c1cc2c(cc1[C@H]1OC[C@H]3[C@H]1CO[C@H]3c1ccc3c(c1)OCO3)OCO2
The “activity change, negative = inhibition” value of the first is higher: 1.87% for the first, -2.81% for the second.

First: CC(=O)OCC1=C(C(=O)O)N2C(=O)[C@@H](N)[C@@H]2SC1
Second: C[C@@]12OC(=O)[C@]1([C@@H](O)[C@@H]1C=CCCC1)NC(=O)[C@H]2CCCl
The “activity change, negative = inhibition” value of the first is lower: -2.32% for the first, -0.319% for the second.

With `C=CCON=C(C[C@H]1O[C@@H]2O[C@]3(C)CC[C@@H]4[C@H](C)CC[C@@H]([C@H]1C)[C@@]24OO3)[C@H]1O[C@@H]2O[C@]3(C)CC[C@H]4[C@H](C)CC[C@@H]([C@@H]1C)[C@@]24OO3` the “activity change, negative = inhibition” value was -3.06%.

Going from `COCCOCCO` to `CCCCOC(=O)c1ccccc1C(=O)OCc1ccccc1`, the “activity change, negative = inhibition” value rises from -3.58% [at 228 µM] to 4.33% [at 228 µM].

Going from `O=S(=O)(O)C(F)(F)C(F)(F)C(F)(F)C(F)(F)F` to `CCC1(CCC(C)C)C(=O)NC(=O)NC1=O`, the “activity change, negative = inhibition” value rises from -2.87% [at 228 µM] to -0.788% [at 228 µM].

Going from `Nc1c(Cl)c(Cl)c(Cl)c(Cl)c1Cl` to `O=[N+]([O-])c1cc([N+](=O)[O-])c2ccccc2c1`, the “activity change, negative = inhibition” value falls from 4.22% [at 228 µM] to -18.4% [at 228 µM].

With `CCOP(=O)(NC(C)C)Oc1ccc(SC)c(C)c1` (stereo not drawn) the “activity change, negative = inhibition” value was 1.63% [at 228 µM].

With `COc1ccc(N(C(=O)Oc2c(C)cccc2C)c2ccnc(Nc3ccc(N4CCN(C)CC4)cc3)n2)c(OC)c1` the outcome was “inactive”.
In the case of `Cc1c(C(=O)Nc2cccc(C(F)(F)F)c2)cc(-c2ccccc2)n1CCCN1CCOCC1`, the outcome is reported as “inactive”.
For `O=C(Oc1ccc([N+](=O)[O-])cc1)N1CCN(Cc2cccc(Oc3ccccc3)c2)CC1`, the outcome was “inactive”.
In the case of `CCN(CC)C(=O)c1ccc(C2=CC3(CCNCC3)Oc3cccc(O)c32)cc1`, the outcome is reported as “inactive”.
For `O=C(NCC1CCOCC1)c1cnc(Nc2ccc(Cl)cc2Cl)nc1C(F)(F)F`, the outcome was “inactive”.
For `O=C(O)CNC(=O)c1c(O)c2ccccc2n(Cc2ccccc2)c1=O`, the outcome was “inactive”.
With `CC(=O)N(C)c1cccc(-c2ccnc3c(C(=O)c4cccs4)cnn23)c1` the outcome was “inactive”.

Compared with `COC(C)(C)CCCC(C)C/C=C/C(C)=C/C(=O)OC(C)C` (stereo not drawn), `CC(C)[C@]12O[C@H]1[C@@H]1O[C@]13[C@]1(O[C@H]1C[C@H]1C4=C(CC[C@@]13C)C(=O)OC4)[C@@H]2O` is higher in “activity change, negative = inhibition” value: -0.621% [at 114 µM] for the first, 3.48% [at 114 µM] for the second.
